ALR inh = inhibitors of human ALR sulfhydryl oxidase, primary screen, biochemical, H2O2 detection, HRP-luminol luminescence, single point. FAD-linked sulfhydryl oxidase ALR (Homo sapiens), P55789. purified ALR, DTT oxidation. inhibition, % (test concentration not listed). 290,000 compounds, 3.8% hits. AID 485317, 2010;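 active = mean replicate inhibition above about 79%, with every replicate also reaching it, limit read from the data; inconclusive = only one of the two criteria met; inactive = mean below limit and not every replicate reaching it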
Cardio protect = cardioprotection against H2O2-induced cell death, primary screen, uHTS, H9c2 cells, ATPLite luminescence | 360,000 compounds, 0.63% hits | H9c2 cardiomyocytes, H2O2 injury protection, 2 h | AID 588492, 2011 | protection from H2O2 cell death, % at 20 µM;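 active = compounds giving at least 50% protection of heart cells from peroxide-induced death in the single-dose screen, raw or plate-pattern-corrected value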
SUMO HTRF inh = inhibitors of in vitro SUMOylation cascade, primary screen, biochemical, HTRF, uHTS | HTRF SUMOylation assay, SAE1/SAE2 + UBC9 | inhibition, % at 35 µM | 290,000 compounds, 0.36% hits | AID 2006, 2009; in the data active = inhibition above about 50%, passing the limit was not always enough; inconclusive = no clear call, values can overlap the other calls
Target sequence (P63279 whole entry, looked up): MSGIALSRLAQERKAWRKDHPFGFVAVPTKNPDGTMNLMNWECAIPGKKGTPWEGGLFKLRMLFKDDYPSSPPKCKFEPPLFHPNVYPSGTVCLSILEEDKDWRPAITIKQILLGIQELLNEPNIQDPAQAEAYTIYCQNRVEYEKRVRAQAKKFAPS
NTR1 ag = agonists of human NTR1, primary screen, imaging, U2OS cells, beta-arrestin-GFP, high content; activation, % at 20 µM; NTR1-U2OS beta-arrestin-GFP spot imaging, agonist mode; 330,000 compounds, 0.17% hits;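 active = activation at or above 40% of the spot to cytoplasm intensity ratio, with at least 20 cells analyzed; inconclusive = wells under 20 cells, flagged as cytotoxic or low count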
Target sequence (P30989 whole entry, looked up): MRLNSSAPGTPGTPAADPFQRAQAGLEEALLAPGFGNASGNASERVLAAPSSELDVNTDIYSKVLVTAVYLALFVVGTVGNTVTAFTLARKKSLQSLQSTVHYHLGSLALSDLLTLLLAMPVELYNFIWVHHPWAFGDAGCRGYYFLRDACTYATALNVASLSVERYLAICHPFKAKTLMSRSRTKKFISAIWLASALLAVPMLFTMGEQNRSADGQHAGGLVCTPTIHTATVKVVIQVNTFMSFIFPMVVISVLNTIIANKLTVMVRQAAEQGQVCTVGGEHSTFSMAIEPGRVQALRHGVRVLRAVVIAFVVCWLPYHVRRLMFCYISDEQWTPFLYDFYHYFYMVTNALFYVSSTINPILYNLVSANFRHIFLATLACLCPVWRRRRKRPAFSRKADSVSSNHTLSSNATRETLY
A number is an active result; – = inactive; ? = inconclusive; · = not tested or not shown. Shown are actives, neighbours in structure and some others; about 3.9% of the full set was active somewhere.

SMILES	ALR inh	Cardio protect	SUMO HTRF inh	NTR1 ag
CCc1nc(SCc2ccc(C(=O)OC)o2)n[nH]1	–	–	–	–
CCOc1ccccc1OCC(=O)Nc1ccc2[nH]c(=O)[nH]c2c1	·	–	·	–
C=CCSc1nnc(-c2ccncc2)n1-c1ccc(OCC)cc1	–	–	–	–
O=C(NC1CCCC1)C(c1ccncc1)N(C(=O)c1csnn1)c1ccc(F)cc1 (configuration not stated)	–	–	–	–
COc1ccc2[nH]c3c(NCc4ccco4)ncnc3c2c1	98	·	–	–
O=C(N/N=C/c1ccc(Br)cc1)c1ccc(NC(=O)c2ccccc2)cc1	·	–	·	·
O=C(CCn1cnc(-c2ccccc2)c1-c1ccccc1)N/N=C/c1ccc(O)cc1	89.2	–	–	–
Cc1nnc(SCC(=O)NC(C)(C)C)n1NCc1ccc(N(C)C)cc1	81.5	–	–	–
Cc1cccc(C(=O)NNC2=C(C(=O)C(F)(F)F)CCC2)c1O	97	–	–	–
O=C(N/N=C/c1ccsc1)c1cc(-c2ccncc2)nc2ccccc12	·	–	–	–
COc1ccc(N2CCN(CC(=O)Nc3cc(C)cc(C)c3)CC2)cc1	·	–	–	–
COc1cc(OC)c2ccc(=O)oc2c1C(CCN1CCCC(C)C1)c1ccc(N(C)C)cc1 (configuration not stated)	·	–	–	–
O=C(N/N=C/c1sc(N2CCOCC2)nc1-c1ccccc1)c1cccc(S(=O)(=O)N2CCOCC2)c1	–	53.7	–	–
CCS(=O)(=O)Nc1ccc(-c2cc(-c3ccccc3)c3cc(C)ccc3n2)cc1	89	–	–	·
CCOc1cc(/C=C(\CC(=O)O)c2nc3ccccc3s2)ccc1OC	–	–	–	–
S=c1[nH]nc(-c2ccc(Cl)cc2)n1-c1ccc2c(c1)OCCO2	–	–	–	–
CN(Cc1ccco1)C(=O)CCc1nc2sc3c(c2c(=O)[nH]1)CCCC3	–	–	–	–
Oc1ccc(Nc2ncnc3c2oc2ccccc23)cc1	–	–	–	–
Cc1ccccc1Nc1c(N)c(=O)oc2ccccc12	99	–	–	–
CCN1C(=O)N(CC)c2cccc3cccc1c23	–	–	–	–
COc1cc(Sc2ccc(C)cc2)c(OC)cc1N	98.4	–	–	–
O=C(COc1ccccc1Cl)NC(=S)Nc1ccccc1N1CCCC1	–	–	–	–
COc1cccc(Nc2nc(NCCO)c3ccccc3n2)c1	–	–	–	–
O=C(CCc1nc2ccccc2c(=O)[nH]1)NNC(=O)COc1ccc(Br)cc1	–	–	·	–
COc1ccccc1OCCSc1nc2ccccc2c(=O)[nH]1	–	66.3	–	–
SMILES	ALR inh	Cardio protect	SUMO HTRF inh	NTR1 ag
CCCCSc1nc2ccc(Nc3nc(N4CCOCC4)nc(N4CCOCC4)n3)cc2s1	90	–	–	–
COc1cc(CNc2ccc3[nH]c(=O)[nH]c3c2)cc(Cl)c1OCC(=O)NC(C)(C)C	98	–	–	–
COc1cc(SC)ccc1C(=O)NCCc1ccccc1	–	–	–	–
Cc1csc(NC(=O)CSc2nnc(-c3ccco3)n2C)n1	·	–	–	–
O=C(CN1C(=O)C2CCCCC2C1=O)Nc1ccccc1N1CCCC1 (configuration not stated)	97.3	–	·	–
COc1c(C)cc(C(=O)C2CCCN(C(=O)c3ccc4[nH]ccc4c3)C2)cc1C (configuration not stated)	–	–	–	–
CC(=O)c1cc2c(cc1NC(=O)c1cccc(S(=O)(=O)N3CCN(C)CC3)c1)OCO2	–	–	–	–
COc1ccc(CCn2c(O)cc3nn(-c4nc5ccccc5s4)c(=O)c-3c2C)cc1	–	–	62.9	–
CCC1(c2ccccc2)NC(=O)N(CC(=O)Nc2ccc(N3CCCC3)cc2C)C1=O (configuration not stated)	?	–	·	–
O=C(NCCN1CCOCC1)c1cnn2c(-c3ccccc3)cc(-c3ccccc3)nc12	–	79	–	–
COc1ccc(N2CCN(C(CNC(=O)C(=O)NCc3cccnc3)c3ccco3)CC2)cc1 (configuration not stated)	–	–	–	–
CC1=Nc2cc([N+](=O)[O-])ccc2NC(C)(C)C1	–	–	–	–
Oc1cc(O)cc(/C=C/c2ccc(O)c(O)c2)c1	98.7	–	·	–
O=C(CCc1nc2ccccc2c(=O)[nH]1)NNC(=O)c1ccc(Cl)cc1	–	60.7	·	–
O=C(O)c1cccc(N/N=C(\N=Nc2ccccc2)c2ccccc2)c1	98	–	·	–
COc1ccc(/C=C/c2cc(=O)c3cc(Cl)ccc3o2)cc1	97	–	–	–
CC(C)(O)C#Cc1ccc(C(=O)NC2CCCCC2)s1	97	–	–	–
OC(COCc1ccccc1)CN1CCN(c2ccccc2)CC1 (configuration not stated)	82	–	–	–
Cn1c(CNc2nc3ccccc3n2C)nc2ccccc21	–	–	–	–
O=C(O)c1ccc(-c2ccc(O)c(F)c2)cc1	98.0	–	–	–
O=C(Nc1nnc(-c2ccccc2SCc2ccccc2)s1)Nc1ccccc1F	–	–	70	–
COC(=O)c1sc(-c2ccc(Cl)cc2)cc1NC(=O)c1ccccc1C(=O)O	97.3	–	–	–
COc1ccccc1CC(=O)Nc1cccc2c1CCCC2	–	–	–	–
Nc1c(NC2CCCCC2)c2ccccc2oc1=O	99	–	–	–
COc1ccc(N2CCN(C(CNC(=O)c3ccc4c(c3)OCO4)c3cccnc3)CC2)cc1 (configuration not stated)	96.7	–	–	–
Cc1cc(C)nc(OC(=O)c2ccc(Cl)cc2Cl)n1	98	·	–	–
C=CCNC(=O)c1onc(CSc2cc(C)ccc2C)c1C(=O)O	85.7	–	–	–
COc1ccc(C(=O)CSC#N)cc1OC	98.8	–	–	–
Cc1cc(C)nc(OC(=O)c2c(Cl)cc(Cl)cc2Cl)n1	–	–	–	–
COc1ccc(/C=N/N=C2\CC3CCC2(C)C3(C)C)cc1O (configuration not stated)	–	–	–	–

Screens (PubChem)
